Experimental data reported in PubChem BioAssay AID720488 (Milwaukee Institute for Drug Discovery, 2013).
The campaign covered roughly 16,000 compounds. About 960 (6%) were called active.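 The calls were made as follows: active = compound fluorescence over control fluorescence at most 0.8, a quencher, or at least a set upper limit, an enhancer; inactive = ratio between 0.8 and the set upper limit.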 The sample as a whole holds a higher share of actives than the screen did.

test: Cy5 fluorescence quenchers or enhancers, artefact control for HCV NS3 helicase inhibitor project, biochemical, ChemBridge library, Cy5 readout (AID 720488); conditions: Cy5-dT15 DNA with NS3h, at 100 µM, actives lie on both sides, signal over control mean, under 1 quenches

Fluorescence interference ratio, inactive:
C=CCN1C(=O)/C(=C/c2ccccc2OCc2ccc([N+](=O)[O-])cc2)SC1=S 1.07
Cc1nn(-c2ccc(I)cc2)c(C)c1-c1cccc([N+](=O)[O-])c1 0.947
COC(=O)C1=C(C)N=c2s/c(=C/c3ccccc3OC(C)=O)c(=O)n2C1c1ccc(OC(C)=O)cc1 (stereo not given) 0.949
COc1ccc(Br)cc1C(=O)Nc1ccc(F)c([N+](=O)[O-])c1 0.959
COc1ccc(N(CC(=O)Nc2ccc(C(C)C)cc2)S(=O)(=O)c2ccc(C)cc2)c(OC)c1 1.04
CCOc1ccccc1NC(=O)Cc1ccccc1 1.03
COc1cccc(C2C(C(=O)Nc3ccccc3)=C(C)N=c3s/c(=C\c4c[nH]c5ccccc45)c(=O)n32)c1 (stereo not given) 1.04
O=C(NCCN1CCN(S(=O)(=O)c2ccccc2)CC1)C(=O)Nc1ccc(Br)cc1 1.01
CCOC(=O)c1ccc(-n2c(C)cc(/C=N\n3cnnc3)c2C)cc1 1.03
O=C(NC(=S)Nc1ccc2oc(-c3ccc(Br)cc3)nc2c1)c1ccco1 1.09
CCCOc1ccc(C(=O)Nc2ccc(-c3nc4ccccc4o3)c(O)c2)cc1 1.03
O=C(/C=C\c1ccccc1)Nc1ccc(Br)cn1 0.948
COc1ccc(OC)c(S(=O)(=O)N2CCC(Cc3ccccc3)CC2)c1 0.968
COCCCNC(=O)C(=O)NCCc1ccc(OC)c(OC)c1 0.956
O=C(COc1ccccc1Cl)Nc1ccc(O)cc1C(=O)O 1
Cc1ccc(/C=C/C(=O)Nc2cccc([N+](=O)[O-])c2)o1 0.895
CC(C)(C)c1ccccc1OCC(O)CN1CCCC1 (stereo not given) 1.05
Cc1ccc(NC(=O)c2cccc(C(=O)Nc3ccc(C)cc3)n2)cc1 0.981
O=c1oc2cc(OC/C=C/c3ccccc3)ccc2c2ccccc12 1.11
O=C(Nc1ccc(Cl)cc1C(O)c1ccccc1)c1cnn2c1NC(c1ccccc1)CC2C(F)(F)F (stereo not given) 0.956
O=C(Nc1ccc(OC(F)(F)F)cc1)c1nn2c(c1Br)NC(c1cccs1)CC2C(F)(F)F (stereo not given) 1
CCC(=O)Nc1ccccc1C(=O)N1CCN(Cc2ccccc2)CC1 0.994
COC(=O)c1c(C)oc2ccc(OCC(=O)c3ccccc3)cc12 0.818
COc1ccc(N(CC(=O)NCc2ccncc2)S(=O)(=O)c2ccc(C)cc2)cc1 0.919
COc1ccc(Br)cc1C(=O)Nc1cccc(-c2nc3ccccc3[nH]2)c1 0.978

Fluorescence interference ratio, active:
COc1ccc(C2CC(c3ccc([N+](=O)[O-])cc3)=NN2)cc1 (stereo not given) 0.645
Cc1cccc(N=C2NC(=O)/C(=C\c3ccc([N+](=O)[O-])cc3)S2)c1C 0.748
CCOc1cc(/C=C(\C#N)c2nc3ncc(Br)cc3[nH]2)ccc1O 0.791
CC(=O)c1cccc(NC(=O)c2ccc(N(Cc3ccc(Cl)cc3)S(C)(=O)=O)cc2)c1 0.635
COc1ccc(C(=O)Nc2nc3ccc(C)cc3s2)cc1Br 1.23
